# Data published in the supplement of paper PMC8728848.
# Shown is part of a subset that was picked to be rich in the strongest signals.
# B1: CML1 (Coprinopsis cinerea) (protein)
# chain: MAIFHTGSELFIITRGPGKLTLLTWGGLNNLRSVIGAIPTENTGVTKWAVSFSHNYTRFSFIWEGQGEACYQIGNGLTRSPVGRSWSSSSTIHWGSSTVITEDVTSVVPGAVNRDKVTTAYALPDNL
# Assays:
# Test in all cases: glycan array binding signal (z-score within array); higher = stronger binding
# Details in all cases: glycan notation: IUPAC condensed, linker removed
# Fuc(a1-2)Gal(b1-3)GlcNAc = target: Fuc(a1-2)Gal(b1-3)GlcNAc
# Method in brief: (§1)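 Negative Z-scores can be read as non-binding. The Z-score is calculated within each array and then averaged across arrays of one protein sequence at different concentrations or buffers and across linkers. Arrays, 3228 in all, were curated from the Consortium for Functional Glycomics database and kept only where the protein sequence was available.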
# [1] = target: Fuc(a1-2)Gal(b1-3)GlcNAc(b1-2)Man(a1-3)[Fuc(a1-2)Gal(b1-3)GlcNAc(b1-2)Man(a1-6)]Man(b1-4)GlcNAc(b1-4)[Fuc(a1-6)]GlcNAc
# Method in brief: as §1
# [2] = target: Fuc(a1-2)Gal(b1-3)GlcNAc(b1-3)Gal(b1-4)Glc
# Method in brief: as §1
# [3] = target: Fuc(a1-2)Gal(b1-3)GlcNAc(b1-3)GalNAc
# Method in brief: as §1
# [4] = target: Fuc(a1-2)Gal(b1-3)GlcNAc6S
# Method in brief: as §1
# Fuc(a1-2)Gal(b1-4)Glc = target: Fuc(a1-2)Gal(b1-4)Glc
# Method in brief: as §1
# Fuc(a1-2)Gal(b1-4)Glc6S = target: Fuc(a1-2)Gal(b1-4)Glc6S
# Method in brief: as §1
# [5] = target: Fuc(a1-2)Gal(b1-4)GlcNAc(b1-3)Gal(b1-4)GlcNAc
# Method in brief: as §1
# [6] = target: Fuc(a1-2)Gal3S(b1-4)GlcNAc
# Method in brief: as §1
# [7] = target: Fuc(a1-2)Gal6S(b1-3)GlcNAc6S
# Method in brief: as §1
# [8] = target: Fuc(a1-2)[Gal(a1-3)]Gal(b1-3)GlcNAc
# Method in brief: as §1
# [9] = target: Fuc(a1-2)[Gal(a1-3)]Gal(b1-3)GlcNAc(b1-2)Man(a1-3)[Fuc(a1-2)[Gal(a1-3)]Gal(b1-3)GlcNAc(b1-2)Man(a1-6)]Man(b1-4)GlcNAc(b1-4)[Fuc(a1-6)]GlcNAc
# Method in brief: as §1
# [10] = target: Fuc(a1-2)[Gal(a1-3)]Gal(b1-4)GlcNAc(b1-2)Man
# Method in brief: as §1
# [11] = target: Fuc(a1-2)[Gal(a1-3)]Gal(b1-4)GlcNAc(b1-2)Man(a1-3)[Fuc(a1-2)[Gal(a1-3)]Gal(b1-4)GlcNAc(b1-2)Man(a1-6)]Man(b1-4)GlcNAc(b1-4)GlcNAc
# Method in brief: as §1
# [12] = target: Fuc(a1-2)[Gal(a1-4)]Gal(b1-4)GlcNAc
# Method in brief: as §1
# [13] = target: Fuc(a1-2)[GalNAc(a1-3)]Gal(b1-4)GlcNAc(b1-2)Man
# Method in brief: as §1
# [14] = target: Fuc(a1-2)[GalNAc(b1-3)]Gal
# Method in brief: as §1
# [15] = target: Gal(a1-3)Gal(b1-4)[Fuc(a1-3)]GlcNAc
# Method in brief: as §1
# Gal(a1-4)Gal(b1-4)Glc = target: Gal(a1-4)Gal(b1-4)Glc
# Method in brief: as §1
# Gal(b1-3)Gal(b1-4)GlcNAc = target: Gal(b1-3)Gal(b1-4)GlcNAc
# Method in brief: as §1
# [16] = target: Gal(b1-3)GlcNAc(b1-3)Gal(b1-4)GlcNAc
# Method in brief: as §1
# [17] = target: Gal(b1-3)[Neu5Ac(a2-6)]GalNAc
# Method in brief: as §1
# [18] = target: Gal(b1-4)GlcNAc(b1-2)Man(a1-3)[Gal(b1-4)GlcNAc(b1-2)Man(a1-6)][Gal(b1-4)GlcNAc(b1-4)]Man(b1-4)GlcNAc(b1-4)[Fuc(a1-6)]GlcNAc
# Method in brief: as §1
# [19] = target: Gal(b1-4)GlcNAc(b1-2)Man(a1-3)[GlcNAc(b1-2)Man(a1-6)]Man(b1-4)GlcNAc(b1-4)GlcNAc
# Method in brief: as §1
# [20] = target: Gal(b1-4)GlcNAc(b1-3)Gal(b1-3)GlcNAc
# Method in brief: as §1
# [21] = target: Gal(b1-4)GlcNAc(b1-3)Gal(b1-4)GlcNAc(b1-3)Gal(b1-4)GlcNAc(b1-3)Gal(b1-4)GlcNAc(b1-3)Gal(b1-4)GlcNAc(b1-3)Gal(b1-4)GlcNAc(b1-2)Man(a1-3)[Gal(b1-4)GlcNAc(b1-3)Gal(b1-4)GlcNAc(b1-3)Gal(b1-4)GlcNAc(b1-3)Gal(b1-4)GlcNAc(b1-3)Gal(b1-4)GlcNAc(b1-3)Gal(b1-4)GlcNAc(b1-2)Man(a1-6)]Man(b1-4)GlcNAc(b1-4)GlcNAc
# Method in brief: as §1
# [22] = target: Gal3S(b1-3)[Fuc(a1-4)]GlcNAc
# Method in brief: as §1
# Gal6S(b1-3)GlcNAc6S = target: Gal6S(b1-3)GlcNAc6S
# Method in brief: as §1
# GalNAc(b1-3)GalNAc = target: GalNAc(b1-3)GalNAc
# Method in brief: as §1
# GlcNAc(b1-3)Gal(b1-4)Glc = target: GlcNAc(b1-3)Gal(b1-4)Glc
# Method in brief: as §1
# [23] = target: GlcNAc(b1-3)Gal(b1-4)GlcNAc
# Method in brief: as §1
# [24] = target: GlcNAc(b1-3)[GlcNAc(b1-6)]GalNAc
# Method in brief: as §1
# Kdn(a2-3)Gal(b1-3)GlcNAc = target: Kdn(a2-3)Gal(b1-3)GlcNAc
# Method in brief: as §1
# Man(a1-2)Man(a1-3)Man = target: Man(a1-2)Man(a1-3)Man
# Method in brief: as §1
# [25] = target: Neu5Ac(a2-3)Gal(b1-3)GalNAc(b1-3)Gal(a1-4)Gal(b1-4)Glc
# Method in brief: as §1
# [26] = target: Neu5Ac(a2-3)Gal(b1-3)GlcNAc(b1-2)Man(a1-3)[Neu5Ac(a2-3)Gal(b1-3)GlcNAc(b1-2)Man(a1-6)]Man(b1-4)GlcNAc(b1-4)GlcNAc
# Method in brief: as §1
# [27] = target: Neu5Ac(a2-3)Gal(b1-3)[Fuc(a1-4)]GlcNAc
# Method in brief: as §1
# [28] = target: Neu5Ac(a2-3)Gal(b1-4)GlcNAc(b1-2)[Neu5Ac(a2-3)Gal(b1-4)GlcNAc(b1-4)]Man(a1-3)[GlcNAc(b1-4)][Neu5Ac(a2-3)Gal(b1-4)GlcNAc(b1-4)Man(a1-6)]Man(b1-4)GlcNAc(b1-4)GlcNAc
# Method in brief: as §1
# [29] = target: Neu5Ac(a2-3)Gal(b1-4)GlcNAc(b1-3)Gal
# Method in brief: as §1
# [30] = target: Neu5Ac(a2-3)Gal(b1-4)GlcNAc(b1-3)Gal(b1-4)GlcNAc(b1-2)Man(a1-3)[Neu5Ac(a2-3)Gal(b1-4)GlcNAc(b1-3)Gal(b1-4)GlcNAc(b1-2)Man(a1-6)]Man(b1-4)GlcNAc(b1-4)GlcNAc
# Method in brief: as §1
# [31] = target: Neu5Ac(a2-3)Gal(b1-4)GlcNAc(b1-3)Gal(b1-4)GlcNAc(b1-3)GalNAc
# Method in brief: as §1
# [32] = target: Neu5Ac(a2-3)Gal(b1-4)GlcNAc(b1-3)Gal(b1-4)[Fuc(a1-3)]GlcNAc
# Method in brief: as §1
# [33] = target: Neu5Ac(a2-3)Gal(b1-4)[Fuc(a1-3)]GlcNAc(b1-3)Gal
# Method in brief: as §1
# [34] = target: Neu5Ac(a2-3)Gal(b1-4)[Fuc(a1-3)]GlcNAc(b1-3)Gal(b1-4)GlcNAc
# Method in brief: as §1
# [35] = target: Neu5Ac(a2-3)Gal(b1-4)[Fuc(a1-3)]GlcNAc6S
# Method in brief: as §1
# [36] = target: Neu5Ac(a2-3)Gal6S(b1-4)GlcNAc
# Method in brief: as §1
# [37] = target: Neu5Ac(a2-3)Gal6S(b1-4)[Fuc(a1-3)]GlcNAc
# Method in brief: as §1
# [38] = target: Neu5Ac(a2-3)[GalNAc(b1-4)]Gal(b1-4)GlcNAc
# Method in brief: as §1
# [39] = target: Neu5Ac(a2-6)Gal(b1-4)GlcNAc
# Method in brief: as §1
# [40] = target: Neu5Ac(a2-6)Gal(b1-4)GlcNAc(b1-2)[Neu5Ac(a2-6)Gal(b1-4)GlcNAc(b1-4)]Man(a1-3)[GlcNAc(b1-4)][Neu5Ac(a2-6)Gal(b1-4)GlcNAc(b1-2)[Neu5Ac(a2-6)Gal(b1-4)GlcNAc(b1-6)]Man(a1-6)]Man(b1-4)GlcNAc(b1-4)GlcNAc
# Method in brief: as §1
# [41] = target: Neu5Ac(a2-6)Gal(b1-4)GlcNAc(b1-3)Gal(b1-3)GlcNAc
# Method in brief: as §1
# [42] = target: Neu5Ac(a2-6)Gal(b1-4)GlcNAc(b1-6)[Gal(b1-3)GlcNAc(b1-3)]Gal(b1-4)Glc
# Method in brief: as §1
# [43] = target: Neu5Ac(a2-6)Gal(b1-4)GlcNAc6S
# Method in brief: as §1
# Neu5Ac(a2-6)GalNAc = target: Neu5Ac(a2-6)GalNAc
# Method in brief: as §1
# [44] = target: Neu5Ac9Ac(a2-3)Gal(b1-4)GlcNAc
# Method in brief: as §1
# [45] = target: Neu5Gc(b2-6)Gal(b1-4)GlcNAc
# Method in brief: as §1
binder,measurement,setting,value
B1,glycan array binding signal (z-score),Fuc(a1-2)Gal(b1-3)GlcNAc,5.31
same,glycan array binding signal (z-score),[1],1.34
same,glycan array binding signal (z-score),[2],4.85
same,glycan array binding signal (z-score),[3],3.31
same,glycan array binding signal (z-score),[4],4.12
same,glycan array binding signal (z-score),Fuc(a1-2)Gal(b1-4)Glc,-0.039
same,glycan array binding signal (z-score),Fuc(a1-2)Gal(b1-4)Glc6S,1.38
same,glycan array binding signal (z-score),[5],-0.335
same,glycan array binding signal (z-score),[6],-0.157
same,glycan array binding signal (z-score),[7],3.67
same,glycan array binding signal (z-score),[8],3.51
same,glycan array binding signal (z-score),[9],1.07
same,glycan array binding signal (z-score),[10],-0.329
same,glycan array binding signal (z-score),[11],-0.242
same,glycan array binding signal (z-score),[12],-0.314
same,glycan array binding signal (z-score),[13],-0.348
same,glycan array binding signal (z-score),[14],-0.318
same,glycan array binding signal (z-score),[15],-0.346
same,glycan array binding signal (z-score),Gal(a1-4)Gal(b1-4)Glc,-0.322
same,glycan array binding signal (z-score),Gal(b1-3)Gal(b1-4)GlcNAc,-0.329
same,glycan array binding signal (z-score),[16],-0.339
same,glycan array binding signal (z-score),[17],-0.338
same,glycan array binding signal (z-score),[18],-0.348
same,glycan array binding signal (z-score),[19],-0.342
same,glycan array binding signal (z-score),[20],-0.326
same,glycan array binding signal (z-score),[21],-0.303
same,glycan array binding signal (z-score),[22],3.48
same,glycan array binding signal (z-score),Gal6S(b1-3)GlcNAc6S,-0.336
same,glycan array binding signal (z-score),GalNAc(b1-3)GalNAc,-0.349
same,glycan array binding signal (z-score),GlcNAc(b1-3)Gal(b1-4)Glc,-0.323
same,glycan array binding signal (z-score),[23],-0.329
same,glycan array binding signal (z-score),[24],-0.329
same,glycan array binding signal (z-score),Kdn(a2-3)Gal(b1-3)GlcNAc,-0.319
same,glycan array binding signal (z-score),Man(a1-2)Man(a1-3)Man,-0.348
same,glycan array binding signal (z-score),[25],-0.333
same,glycan array binding signal (z-score),[26],-0.355
same,glycan array binding signal (z-score),[27],4.64
same,glycan array binding signal (z-score),[28],-0.332
same,glycan array binding signal (z-score),[29],-0.3
same,glycan array binding signal (z-score),[30],-0.331
same,glycan array binding signal (z-score),[31],-0.342
same,glycan array binding signal (z-score),[32],-0.341
same,glycan array binding signal (z-score),[33],4.46
same,glycan array binding signal (z-score),[34],2.41
same,glycan array binding signal (z-score),[35],4.04
same,glycan array binding signal (z-score),[36],6.01
same,glycan array binding signal (z-score),[37],3.49
same,glycan array binding signal (z-score),[38],-0.353
same,glycan array binding signal (z-score),[39],-0.352
same,glycan array binding signal (z-score),[40],-0.321
same,glycan array binding signal (z-score),[41],-0.35
same,glycan array binding signal (z-score),[42],-0.355
same,glycan array binding signal (z-score),[43],-0.334
same,glycan array binding signal (z-score),Neu5Ac(a2-6)GalNAc,-0.331
same,glycan array binding signal (z-score),[44],-0.348
same,glycan array binding signal (z-score),[45],-0.339
